# According to ChEMBL document CHEMBL3988442, “University of Dundee, Small-Polar-MMV Screening Library” (2021):
# Out of some 48,000 compounds screened, about 13,000 (27%) showed an effect of 50% or more. The list shows a part of the results.
# Test system: Wolbachia pipientis
# Experiment: Anti-Wolbachia Cell-Based Screen
# Format: functional
# Set-up: scale not given: in the data most compounds retested in dose-response had high values
# Settings: 5 µM
row,Structure (SMILES),Percent Effect [%]
1,CCN(Cc1noc(C)n1)C(=O)CCc1scnc1C,1.92
2,CCNc1cc2c(nn1)CCN(C(=O)c1cccc3c1OCO3)C2,107.3
3,COCCN(CCOC)C(=O)c1ccc(Cn2nc(C)cc2C)cc1,-2.502
4,O=C([C@H]1CCCO1)N1CCN(Cc2cccnc2)c2ncccc2C1,109.6
5,CCc1nc(NCC2CCCN(C(=O)C3CC3)C2)c2cnn(C)c2n1 (stereo not given),149.3
6,CNS(=O)(=O)CC(=O)N(Cc1ccsc1)c1ccccc1,7.339
7,Cc1cc(C2CCCN(C(=O)c3cnn(C)c3)C2)ccn1 (stereo not given),-11.66
8,CCC(=O)N1CCN(c2ccc(C(=O)OC)cc2)CC1C (stereo not given),-6.169
9,CC(C)c1nc(C2CCCN2Cc2ccon2)no1 (stereo not given),78.63
10,CC(C)c1ccc(OCCC(=O)N(C)CC(N)=O)cc1,4.31
11,CC(=O)c1ccc(C(=O)N2CCCCC2c2nc[nH]n2)cc1 (stereo not given),-8.755
12,COCCNC(=O)c1cc(S(=O)(=O)N2CCCCC2)cs1,0.5112
13,OC1(CN2CCCC2)COCCN(c2ncnc3[nH]ccc23)C1 (stereo not given),7.822
14,COCC1CN(C(=O)CNC(C)=O)Cc2ncnn2C1 (stereo not given),6.87
15,O=C(CN1CCNCC1)N1CC[C@@H](c2ccc3ccccc3c2)[C@H](O)C1,6.521
16,CC(C)COc1ccccc1CN(C)C(=O)c1cc(=O)[nH]c(=O)[nH]1,-33.98
17,O=C(CNc1cc2c(cc1Cl)OCCCO2)NCc1ccc(F)cc1,5.92
18,CS(=O)(=O)NCC1CCN(Cc2cc3ccccc3[nH]c2=O)C1 (stereo not given),5.413
19,Cc1ncsc1CN1C[C@H](C(=O)N2CCCO2)[C@@H]2CCO[C@@H]2C1.O=C(O)C(F)(F)F.O=C(O)C(F)(F)F,-11.3
20,CC(C(=O)NCCN1CCCCCC1)n1cncn1 (stereo not given),6.754
21,CC(c1cccc(O)c1)N(C)S(=O)(=O)c1cccnc1 (stereo not given),-4.431
22,CN(C(=O)CN1CCc2nn(C)c(=O)cc2C1)c1nccs1,-17.97
23,CCC(C)NC(=O)c1ccc(CNC(=O)CCC(C)C)cc1 (stereo not given),19.34
24,Cc1ccc(CN2CCc3onc(C(=O)N4CCCC4)c3C2)o1.O=C(O)C(F)(F)F,105.8
25,COCC1CN(Cc2ccc(OC)cc2)Cc2nn(C)cc21.O=C(O)C(F)(F)F (stereo not given),-23.14
26,Cc1cc(CN2CCCC2c2noc(C(C)C)n2)on1 (stereo not given),98.26
27,O=S(=O)(c1ccc(C(F)(F)F)cc1)N1CCC(OCc2ccccn2)C1 (stereo not given),-13.15

row,Structure (SMILES),Percent Effect [%]
1,CC(C)c1ncc(C(=O)N2CCOCC2CC(=O)c2ccco2)s1 (stereo not given),131.2
2,O=C(c1ccnnc1)N1CCCn2nnc(COCC3CC3)c2C1,-17.91
3,Cl.O=C1C(NCc2ccc3c(c2)CCO3)CCN1Cc1ccccc1 (stereo not given),-4.636
4,CCc1nc(CCNC(=O)NC2CCSCC2)cs1,5.983
5,COCc1cnc2n1CCN(C(=O)c1cn(C)c3ccccc13)C2C (stereo not given),101.2
6,O=C1CCC2(CCN(c3ncc(F)cn3)CC2)N1CCN1CCCC1,20.59
7,COc1ccc2nc(CNC(=O)c3cc(C(C)C)on3)[nH]c2c1,-7.42
8,NS(=O)(=O)c1cc(C(=O)N2CCCC(n3ccnc3)C2)cs1 (stereo not given),104.4
9,CC(=O)N1CCc2ncc(CNC(=O)C3CCC3)n2CC1,106.1
10,COCC1(NC(=O)Nc2nc(C)ns2)CCCC1,-4.167
11,COc1ccc(CN(C(=O)C(C)SC)c2cnn(C)c2)c(OC)c1 (stereo not given),-2.56
12,NCC1CCN(c2cnn(CCCn3cccn3)c(=O)c2)CC1,3.68
13,Cc1nn(C)c(Cl)c1C1CCCN1C(=O)c1cc(C2CC2)on1 (stereo not given),102.8
14,CC(=O)c1cccc(NC(=O)CN2CCCCC2C2OCCO2)c1 (stereo not given),12.92
15,O=C(Cn1cccn1)N1CCC(Oc2ccc(C(F)(F)F)cn2)CC1,107
16,Cc1cnc(NC(=O)N2CCCC2)s1,11.08
17,CC(=O)c1cc(Br)cc(F)c1OCC(=O)NC(C)C,60.24
18,CC(C)(C)c1ccc(C2(C(=O)NCCS(C)(=O)=O)CC2)cc1,2.157
19,CCOC(=O)CN1CCC2(CCCN(CCOc3ccccc3)C2)C1 (stereo not given),101.8
20,CCC(C)N1Cc2c(C(=O)N3CCCC3)nn(C)c2C1.O=C(O)C(F)(F)F (stereo not given),4.311
21,O=C(O)C(F)(F)F.O=C1COC2(CCN(Cc3nccs3)CC2)CN1CC1CC1,-7.755
22,O=C1[C@@H]2CCN(Cc3ccc(F)cc3)C[C@@H]2OCCN1c1cccnc1,-21
23,O=C(NCC1CCCN(Cc2cccc3nonc23)C1)c1ccc[nH]1 (stereo not given),22.2
24,CN(Cc1ccoc1)C(=O)C1(Oc2ccc(Cl)cc2)CCNCC1,7.031
25,CSc1nccn1-c1cccc(C(=O)NCc2nnc(C)n2C)c1,4.938
26,Cc1noc(C[C@@H]2COC[C@H]3CN(S(C)(=O)=O)C[C@@H]23)n1,-1.05
27,Cc1cc(C(C)(O)CNC(=O)c2ccc(Br)o2)c(C)o1 (stereo not given),-12.89

row,Structure (SMILES),Percent Effect [%]
1,CN(CC(=O)NCC(CCO)c1ccccc1)C(=O)OC(C)(C)C (stereo not given),2.407
2,CN(C)C[C@@H]1CN(C(=O)Cc2ccccc2)C[C@@H]1CO,-32.78
3,CC(C)n1cnc2c1C(C(=O)NCCC#N)N(Cc1ccccc1)CC2.O=C(O)C(F)(F)F (stereo not given),-22.73
4,CCc1n[nH]c(C2CN(C(=O)c3cnn(CC)c3)CCO2)n1 (stereo not given),143.5
5,Cc1ccc(C(=O)N2CC[C@H]3[C@@H]2CCC(=O)N3c2ccccc2)cn1.O=C(O)C(F)(F)F,-18.98
6,CCOCCn1nc(C)cc1C(=O)N1CCCC[C@H](N(C)C)C1,-3.082
7,Cc1nnc(C[C@@H]2COC[C@H]3CN(C(=O)c4ccco4)C[C@@H]23)o1,-16.71
8,Cn1cc(CN2CC[C@@H]3[C@@H](CCC(=O)N3CCC3=CCCCC3)C2)cn1,-6.139
9,CNCC[C@H]1CC(C)(C)Oc2ccc(OCC3CC3)cc21,114.8
10,Cc1nnsc1C(=O)NCC1CCN(c2ccccn2)CC1,1.014
11,CC(C)(C)n1ncc2c(=O)[nH]c(N3CCC4(CCCCC4)C3)nc21,-1.553
12,CN(Cc1ccc(C#N)cc1)Cc1noc(C(C)(C)C)n1,1.419
13,O=C(c1cccc2c1OCO2)N1CCCC1Cn1cccn1 (stereo not given),-0.6849
14,Cc1ccccc1CN1C[C@@H]2CC[C@H](C1)N(CC1CCC1)C2=O,-3.68
15,Cc1cnn(C2CCCN(C(=O)c3sccc3-n3cnnn3)C2)c1 (stereo not given),-13.25
16,CN1CCN(C(=O)Cc2ccsc2)Cc2cccnc21.O=C(O)C(F)(F)F,-3.335
17,O=C1Nc2ccccc2NC12CCN(c1cccc(C(F)(F)F)n1)CC2,-10.36
18,CC(=O)N(Cc1ncc(C)o1)C1CCN(Cc2ccncc2Cl)C1 (stereo not given),-1.852
19,Cc1ccsc1[C@@H]1CCN(C(=O)c2cc3ccccc3[nH]2)C[C@H]1O,-6.106
20,COCC1c2c(cnn2CC2CC2)CCN1Cc1cccs1.O=C(O)C(F)(F)F.O=C(O)C(F)(F)F (stereo not given),-10.1
21,O=C([C@@H]1CCCO1)N1CCN(Cc2ccncc2)c2ncccc2C1,98.82
22,Cc1ccc(C)c(CC(=O)NC2CCC(N3C(=O)CCC3=O)CC2)c1 (stereo not given),6.752
23,Fc1ccc(CN2CCC3(CC2)CC(c2cccnc2)CO3)cc1.O=C(O)C(F)(F)F.O=C(O)C(F)(F)F (stereo not given),97.05
24,O=c1ccc(-c2cccs2)nn1CN1CCCCCC1,6.119
25,COCCC1COC2(CCN(C(=O)C3CCC3)CC2)C1 (stereo not given),-7.726
26,COc1nccnc1-c1cc(NC2CCNCC2)nc2[nH]ccc12,-9.475
27,CN(C)CCNC(=O)c1ccc(OC2CCN(C(=O)CO)CC2)c(Cl)c1,12.3

row,Structure (SMILES),Percent Effect [%]
1,Cc1nc(CC(=O)N2CCC(Nc3cccnn3)CC2)cs1,10.36
2,O=C(O)C(F)(F)F.O=C(O)C(F)(F)F.O=C(O)C(F)(F)F.c1ccc(CN2CCc3c(COCC4CC4)cncc3C2)nc1,97.89
3,COc1ccc(CN2CCC(CO)(Cc3ccc(Cl)cc3)CC2)c(O)c1,-0.5928
4,Cn1ccc(-c2cc(C(=O)N3CCC(O)CC3)c3ccccn23)n1,101.1
5,CCC1CN(CC(=O)Nc2sccc2C#N)CCO1 (stereo not given),-10.74
6,CCCS(=O)(=O)N1C[C@@H]2CC[C@H](C1)N(Cc1cscn1)C2=O,-56.87
7,Cc1nc(CNCC2CN(C3CC3)CCO2)cs1 (stereo not given),87.5
8,CC(C)n1nc2c(cc1=O)CN(Cc1nc(-c3ccco3)no1)CC2,-11.95
9,Cc1csc(N(C)C(=O)C2CC(=O)N(c3ccccc3Cl)C2)n1 (stereo not given),9.936
10,Cc1nc(COC(=O)c2cccnc2C)no1,111.5
11,Cc1nnc(CN(Cc2ccc3c(c2)OCO3)C2CCC(C)CC2)o1 (stereo not given),119.4
12,NS(=O)(=O)c1ccc(F)c(C(=O)NCCSc2ccccn2)c1,2.11
13,Cc1ccc(C(=O)N2CCC[C@@H]2Cn2nnc3c(O)nc(C)nc32)cc1,116
14,COc1ccc(-n2nnc(C(=O)NCC3CCCCC3)n2)cc1,-6.383
15,Cc1nc(CNC(=O)c2oc3ccccc3c2CN(C)C)oc1C,12.17
16,NC(=O)NCC(=O)N1CCCC(c2nccn2Cc2ccncc2)C1 (stereo not given),-11.58
17,CC(=O)N1N=C(c2cccs2)OC1C(=O)Nc1ccc(C)cc1 (stereo not given),119.7
18,Cc1nc(CN2CCC3(CC2)NC(=O)CC3c2ccncc2)cs1.O=C(O)C(F)(F)F.O=C(O)C(F)(F)F (stereo not given),104.7
19,C[C@@H]1CN(Cc2ccc(C(F)(F)F)cc2F)CC[C@]1(C)O,-2.035
20,Cn1c(N)nnc1SC1CCCN(c2ccccc2F)C1=O (stereo not given),-7.514
21,CC(=O)N1CCN(C(=O)c2cnn(-c3ccccc3Cl)c2)CC1,-0.729
22,CCCc1cc(CNC2CCN(c3cc(C(C)C)nc(C)n3)CC2)on1,93.6
23,Cc1csc(N2CCN(C(=O)CCNc3ncccn3)CC2)n1,-3.8
24,CSCC(CCO)NC(=O)Nc1cccc(Br)c1 (stereo not given),-3.109
